Compound activity (PubChem)
A selection: hits, their analogues and other compounds. The true share with any hit is near 2.6%.
APOBEC3A inh – APOBEC3A ssDNA deaminase inhibitors, primary screen, selectivity assay for APOBEC3G inhibitor project, biochemical, FAM/TAMRA oligo cleavage fluorescence; DNA dC->dU-editing enzyme APOBEC-3A (Homo sapiens), P31941; recombinant A3A, FAM/TAMRA ssDNA deamination fluorescence; inhibition, % at 20 µM; hit rate 0.41% among 330,000;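 active = at least 40% inhibition at 20 µM here, with at most 30% in a related deaminase screen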;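 also: plate controls were A3A with DMSO for no effect and wells lacking A3A enzyme for full effect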
Target sequence (P31941 whole entry, looked up): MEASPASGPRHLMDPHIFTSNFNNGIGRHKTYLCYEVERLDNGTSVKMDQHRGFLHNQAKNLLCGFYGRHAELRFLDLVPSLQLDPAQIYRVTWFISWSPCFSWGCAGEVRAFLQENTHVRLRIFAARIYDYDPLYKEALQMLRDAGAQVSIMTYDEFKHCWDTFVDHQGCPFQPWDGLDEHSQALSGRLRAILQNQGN
eIF4H inh – human eIF4H binding inhibitors, primary screen, translation initiation inhibitor project, biochemical, uHTS, fluorescence polarization | eIF4H fluorescence polarization binding assay | inhibition, % at 35 µM | hit rate 0.94% among 290,000;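 also: calls also rest on retests at 20 µM and on dose response follow-up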
PABP FP inh – PABP poly(A) RNA binding inhibitors, primary screen, biochemical, fluorescence polarization, uHTS | calls only at 35 µM | hit rate 1% among 290,000;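 also: calls also rest on retests at 20 µM and on dose response follow-up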
PABP1 MLLE inh – inhibitors of PABP1 MLLE–PAM2 peptide binding, primary screen, biochemical, fluorescence polarization, FITC-PAM2, GST-MLLE. hit rate 0.36% among 360,000. Polyadenylate-binding protein 1 (Homo sapiens), P11940. AID 588489, 2011. inhibition, % at 20 µM; in the data active = inhibition above about 35%, passing the limit was not always enough;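 also: plate controls were DMSO wells with GST-MLLE for no effect and wells lacking GST-MLLE protein for full effect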
A3G deaminase – APOBEC3G DNA deaminase inhibitors, primary screen, biochemical, fluorescence, single-stranded DNA substrate, uHTS. inhibition, % at 20 µM. hit rate 0.28% among 330,000. recombinant A3G, ssDNA deamination FAM/TAMRA fluorescence. DNA dC->dU-editing enzyme APOBEC-3G (Homo sapiens), Q9HC16;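 active = inhibition of at least 40% at 20 µM, with no more than 30% in the related APOBEC3A deaminase screen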;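 also: plate controls were DMSO wells with A3G for no effect and wells lacking A3G enzyme for full effect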
PHOSPHO1 block – PubChem AID 1565; Phosphoethanolamine/phosphocholine phosphatase (Homo sapiens), Q8TCT1; recombinant PHOSPHO1, absorbance phosphatase assay; inhibition, % at 13.3 µM; hit rate 1.1% among 290,000; in the data active = inhibition above about 60%
Target sequence (Q8TCT1 whole entry, looked up): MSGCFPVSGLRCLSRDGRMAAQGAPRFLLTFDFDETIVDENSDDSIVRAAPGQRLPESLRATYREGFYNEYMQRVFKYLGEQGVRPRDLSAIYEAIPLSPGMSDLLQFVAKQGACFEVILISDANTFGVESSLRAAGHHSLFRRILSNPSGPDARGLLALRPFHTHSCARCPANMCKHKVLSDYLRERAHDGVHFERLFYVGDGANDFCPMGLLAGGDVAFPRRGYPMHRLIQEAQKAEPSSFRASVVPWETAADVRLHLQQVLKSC
* marks the source's active call; other numbers are inactive results; i = inactive; ? = inconclusive; nt = no result shown; + = active, no number. Unless noted, no rule for the calls is given here.

SMILES | APOBEC3A inh | eIF4H inh | PABP FP inh | PABP1 MLLE inh | A3G deaminase | PHOSPHO1 block
COc1ccc(C(=O)COC(=O)c2cccnc2Cl)c(OC)c1 | 8 | 59* | i | -15 | 0 | 20
Cc1c(Cl)sn(-c2ccc(Cl)cc2)c1=O | -2 | -12 | i | -54 | 44* | -20
O=C1c2cccc3c([N+](=O)[O-])ccc(c23)C(=O)N1c1ccc(Cl)cn1 | 1 | 21 | i | 62 | -5 | 93*
CCOc1ccc(CCNC(=O)CSc2cc(=O)n(C)c3ccccc23)cc1OCC | -2 | 4 | i | -7 | -3 | -1
CCCc1nc2sc3ccccc3c(=O)c2c(=O)n1Cc1ccco1 | nt | 64* | + | 27 | nt | 32
CCn1ccnc1CN(C)Cc1nc(-c2ccc(C(=O)OC)cc2)no1 | 11 | 0 | i | 13 | 5 | 60*
Cc1nn(C)c(C(=O)N2CCN(C(=O)c3ccco3)CC2)c1Br | 1 | -8 | i | -10 | -8 | -2
O=C(CNc1ccccc1)N/N=C/c1cn(-c2ccccc2)nc1-c1ccccc1 | -3 | + | + | -1 | -7 | 1
Fc1ccc(-c2ccnc(=S)[nH]2)cc1 | -6 | -5 | i | 39* | 0 | 44
O=C(Nc1ccnn1C1CCN(Cc2ccc(CO)o2)CC1)c1ccccc1 | -4 | 4 | i | 12 | -8 | 43
CN1CCN(c2ccc(S(=O)(=O)N3CCCCC3)cc2NC(=O)CSC(C)(C)C)CC1 | nt | nt | nt | -35 | nt | nt
Cc1cccc(CN2C(=O)N/C(=C/c3ccc(C)s3)C2=O)c1 | 2 | 69* | + | -74 | 2 | 26
COc1ccccc1N1CCN(C(=O)CSc2nc3ccccc3[nH]2)CC1 | 25 | -4 | i | -77 | 19 | 26
O=C(CNC(=O)c1cccc(OC(F)F)c1)OCc1cc(=O)n2cc(Br)ccc2n1 | 20 | 70 | + | -32 | 5 | -34
COc1ccc(/C=N/Nc2ccccc2C(=O)O)cc1Cn1cc([N+](=O)[O-])cn1 | 1 | -3 | i | 5 | -3 | 60*
COc1ccc(OC)c(NS(=O)(=O)c2ccc(Br)s2)c1 | -4 | -4 | i | nt | 3 | -11
O=C(CSc1ncn(-c2ccccc2)n1)Nc1nc2c(s1)CCCC2 | 21 | 74* | + | 19 | 2 | 6
Cc1cc(C(=O)O)ccc1-n1c(C)cc(/C=C(/C#N)C(=O)Nc2ccccc2)c1C | 9 | 63* | + | 4 | 11 | 20
CC(=O)Nc1ccc(NC(=S)NC(=O)c2ccc([N+](=O)[O-])cc2)cc1 | 6 | 3 | i | 40* | -16 | 2
O=C(Nc1ccccc1)Nc1ccc(Br)c(Cl)c1 | -2 | -1 | i | -12 | -6 | 2
Clc1ccc(-c2cn3cccnc3n2)cc1Cl | -4 | 71* | + | -25 | -8 | 54
CCn1c(-c2csc(-c3ccc(Cl)cc3)n2)n[nH]c1=S | -2 | 0 | i | -104 | -2 | 83*
Cc1cc(C)n(-c2ccc(Cl)c(C(=O)Nc3ccc(OC(F)(F)F)cc3)n2)n1 | 0 | 7 | i | 7 | -3 | 3
Cc1cccc2cc(CN(CCN3CCOCC3)C(=O)Nc3ccccc3F)c(=O)[nH]c12 | 2 | 81* | + | 9 | 2 | 6
C=CCNC(=S)NNC(=O)c1ccc(OCCC)cc1 | -2 | 2 | i | -12 | -5 | 5
SMILES | APOBEC3A inh | eIF4H inh | PABP FP inh | PABP1 MLLE inh | A3G deaminase | PHOSPHO1 block
COc1cc(/C=N/NC(=O)C(N)=O)ccc1OCC(=O)N1C(C)CCCC1C (stereo unspecified) | 0 | 41 | i | -3 | -7 | -19
CC(=O)NNC(=O)CN1C(=O)/C(=C/c2ccccc2)SC1=S | -11 | 3 | i | 50* | -3 | 16
O=C(Nc1ccc(F)cc1F)NC1CCCCCCC1 | -4 | -1 | i | -3 | -7 | 61*
CCCCc1c(C)nc(N2CCCC2)[nH]c1=O | 0 | 65* | i | 1 | -4 | -10
COc1ccc(NS(=O)(=O)c2ccc(NC(=S)NCC3CCCO3)cc2)cc1 (stereo unspecified) | -3 | -7 | i | 2 | -8 | -17
Cn1c(SCC(=O)c2ccccc2)nnc1-c1cnccn1 | 1 | -2 | i | -17 | -5 | 83*
COc1ccc(C(=O)C[n+]2ccc3ccccc3c2C)cc1 | -3 | 91* | + | 5 | -9 | 0
O=c1cc(CSc2nc3ccccc3c(=O)[nH]2)c2ccc(O)cc2o1 | nt | 30 | i | 8 | nt | 60*
O=C(COC(=O)c1c(F)cccc1F)Nc1ccc2[nH]c(=O)[nH]c2c1 | 7 | 57* | i | -14 | -1 | -23
O=C(CN1CCN(S(=O)(=O)/C=C/c2ccccc2)CC1)Nc1ccccc1N1CCOCC1 | -7 | -15 | i | -5 | -5 | 48
CCOC(=O)C1CCN(C(=O)C(=O)Nc2ccc3nc4n(c(=O)c3c2)CCCCC4)CC1 | 3 | -5 | i | 21 | -7 | -14
CSc1ccccc1NC(=O)CN(C)CC(=O)c1c(C)[nH]c2ccccc12 | 3 | nt | nt | 9 | -1 | nt
Cc1ccc(S(=O)(=O)N2CCN(C(=O)CSc3nnc(C)c(=O)[nH]3)CC2)cc1 | 2 | -6 | i | 13 | -4 | 90*
Cc1nc(C)c(C(=O)Nc2ncc([N+](=O)[O-])s2)o1 | 28 | 54 | + | 12 | 19 | 11
Cc1nnc(NC(=O)CSc2ccc(-c3ccco3)nn2)s1 | 31 | 105 | i | 37 | 23 | -11
O=C(CSc1ccccc1)NNC(=O)c1ccccc1O | 0 | 11 | i | -12 | -8 | 20
Cc1nn(-c2nnc(C)c(=O)[nH]2)c(C)c1SCC(=O)Nc1ccc(F)cc1 | -2 | -2 | i | 21 | -3 | 55
CC(C)N1C(=O)CCC1C(=O)NCc1ccc(F)cc1Cl (stereo unspecified) | -3 | 5 | i | -2 | -10 | 42
